In the supplement of paper PMC10981050:
“And” between values parts separate entries of the source, which are not always exact repeats. Equal entries are not always repeated. Structures can show the parent of a compound that is named as a salt.

Columns and labels:
Assay in all cases: cell viability relative to vehicle control; higher = less cytotoxic
Details in all cases: 10 µM
[1] = system: K562
Outline: (§1)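 Each screen used CRISPR-edited mutant and wild-type clones from four leukaemia lines. Compounds were acoustically dispensed at a single 10 µM dose, and CellTiter-Glo luminescence was read after 48 h with the supernatant first removed. Viability was analysed in Genedata Screener and given as percent of the on-plate vehicle control.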

[2] = system: MARIMO
Outline: as §1

[3] = system: MOLM14
Outline: as §1

[4] = system: OCI-AML2
Outline: as §1

Row | Compound | cell viability ([1]; SRSF2 genotype: SRSF2 P95H/wt) | cell viability ([1]; SRSF2 genotype: SRSF2 wt/wt) [%] | cell viability ([2]; SRSF2 genotype: SRSF2 P95H/wt) [%] | cell viability ([2]; SRSF2 genotype: SRSF2 wt/wt) [%] | cell viability ([3]; SRSF2 genotype: SRSF2 P95H/wt) [%] | cell viability ([3]; SRSF2 genotype: SRSF2 wt/wt) [%] | cell viability ([4]; SRSF2 genotype: P95H/wt) [%] | cell viability ([4]; SRSF2 genotype: wt/wt) [%]
1 | CCCC(=O)Nc1cccc(NC(=O)c2ccccc2Br)c1 | 92.9% | 95.5 | 97.8 | 96.5 | 102 | 100 | 95.7 | 95
2 | Cn1cnc2c(F)c(Nc3ccc(Br)cc3Cl)c(C(=O)NOCCO)cc21 [AZD6244 (Selumetinib)] | 79% and 92.2% | 75.3 | 37.5 | 36.3 | 44.6 | 31.3 | 39.6 | 43.6
3 | CCc1cc(Nc2nc(-c3ccc(-n4cnc(C)c4)c(F)c3)cs2)c(C)cc1C | 96% and 99.5% | 91.5 | 93.8 | 101 | 96.6 | 93.9 | 94.2 | 91.9
4 | COc1cc(O)c2c(c1)oc(=O)c1c3cc(O)c(O)cc3oc21 [Wedelolactone] | 84.6% and 90.9% | 76.1 | 87.2 | 102 | 61.3 | 67.2 | 68.3 | 82.1
5 | O=S(=O)(c1ccccc1)N(CC(F)(F)F)c1ccc(C(O)(C(F)(F)F)C(F)(F)F)cc1 | 74.6% and 72.6% | 72.3 | 67.8 | 70.4 | 62.3 | 65.2 | 67.5 | 70.7
6 | O=C1C(c2c(O)[nH]c3ccccc23)=Nc2ccccc21 [Indirubin] | 92.2% and 98.7% | 87.3 | 92.3 | 87.8 | 87.5 | 87.9 | 91.8 | 92.9
7 | COc1cc(/C=C/C(=O)O[C@H]2[C@H](O)[C@@H](CO)O[C@@]2(CO)O[C@H]2O[C@H](CO)[C@@H](O)[C@H](O)[C@H]2O)ccc1O [Sibiricose A5] | 113% and 112% | 115 | 108 | 99.2 | 110 | 112 | 107 | 95.7
8 | COc1ccc(-c2cc(=O)c3c(O)cc(O)cc3o2)cc1 [Acacetin] | 106% | 99.1 | 102 | 115 | 107 | 107 | 88.7 | 102
9 | CC(CCC(=O)NCCS(=O)(=O)O)C1CCC2C3C(O)CC4CC(O)CCC4(C)C3CCC12C (stereo not given) [Sodium Tauroursodeoxycholate (TUDC)] | 91.6% and 88.5% | 89.8 | 94 | 103 | 91.7 | 91.2 | 90.3 | 89.4
10 | CCCCC[C@](C)(O)/C=C/[C@@H]1[C@@H](C/C=C\CCCC(=O)O)[C@@H](O)C[C@H]1O [Carboprost] | 110% and 101% | 102 | 97.5 | 91.1 | 78.8 | 99.7 | 90.3 | 90.1
11 | Cc1ccc(Nc2nccc(N(C)c3ccc4c(C)n(C)nc4c3)n2)cc1S(N)(=O)=O [Pazopanib HCl] | 49.1% and 57.7% | 51 | 54.5 | 46.3 | 36.4 | 39.8 | 28.3 | 33.9
12 | O=C1CCc2c(ccc3ccccc23)O1 [Splitomicin] | 105% and 97% | 95.4 | 103 | 107 | 98.7 | 99.5 | 96.9 | 102
13 | CC/C(=C(/c1ccc(/C=C/C(=O)O)cc1)c1ccc2[nH]ncc2c1)c1ccc(F)cc1Cl [Brilanestrant (GDC-0810, ARN-810)] | 100% and 106% | 96.2 | 102 | 95.1 | 86.8 | 92.3 | 96.9 | 102
14 | O=C(NCCO[N+](=O)[O-])c1cccnc1 [Nicorandil (Ikorel)] | 101% and 99.9% | 108 | 108 | 108 | 93.4 | 99.1 | 82.1 | 94
15 | COc1cc(/C=C/c2ccc(O)c(O)c2)cc(OC)c1 [3'-Hydroxypterostilbene] | 74% and 61.4% | 67.4 | 29.2 | 39.9 | 21.3 | 10.6 | 44.4 | 44.7
16 | CCCCOC(=O)c1ccccc1Nc1cccc(C(F)(F)F)c1 [Ufenamate] | 101% and 100% | 99.2 | 93 | 102 | 103 | 109 | 110 | 110
17 | O=[N+]([O-])c1ccc(Sc2cccc[n+]2[O-])c2nonc12 | 0.23% and 0.26% | 0.23 | 0.65 | 0.24 | 0.22 | 0.25 | 0.28 | 0.27
18 | C=CC(=O)Nc1ccc(CN2C(=O)N(c3cc(OC)cc(OC)c3)Cc3cnc(Nc4ccc(N5CCN(C)CC5)cc4)nc32)cc1 | 66.2% and 73.3% | 77.8 | 81.2 | 78.8 | 37.9 | 40.1 | 25.8 | 34.5
19 | CCOC(=O)c1c2c3c(cccc3[nH]c1=O)C(=O)c1ccccc1-2 | 95.8% and 97.2% | 90.7 | 84 | 96.1 | 90.7 | 95.8 | 92.4 | 101
20 | CO/N=C(/C(=O)N[C@@H]1C(=O)N2C(C(=O)OCOC(=O)C(C)(C)C)=C(C)CS[C@H]12)c1csc(N)n1 [Cefetamet pivoxil hydrochloride] | 95.8% and 97% | 102 | 95 | 104 | 92.5 | 103 | 107 | 98.1

Row | Compound | cell viability ([1]; SRSF2 genotype: SRSF2 P95H/wt) | cell viability ([1]; SRSF2 genotype: SRSF2 wt/wt) [%] | cell viability ([2]; SRSF2 genotype: SRSF2 P95H/wt) [%] | cell viability ([2]; SRSF2 genotype: SRSF2 wt/wt) [%] | cell viability ([3]; SRSF2 genotype: SRSF2 P95H/wt) [%] | cell viability ([3]; SRSF2 genotype: SRSF2 wt/wt) [%] | cell viability ([4]; SRSF2 genotype: P95H/wt) [%] | cell viability ([4]; SRSF2 genotype: wt/wt) [%]
21 | CC1=NN(c2ccccc2)C(=O)C1 [Edaravone (MCI-186)] | 107% and 105% | 107 | 111 | 108 | 96.3 | 109 | 116 | 103
22 | Nc1cccc(-c2cc3c(Oc4cccc(O)c4)ncnc3[nH]2)c1 | 28.4% and 39.8% | 27.7 | 84.4 | 94.5 | 37.8 | 35.5 | 53.4 | 53.3
23 | COc1ccccc1N1CCN(CCN(C(=O)C2CCCCC2)c2ccccn2)CC1 | 76.7% and 78.4% | 77.3 | 67.8 | 73 | 75.4 | 77.3 | 74.9 | 66.3
24 | C=C(C)[C@@H]1CC[C@]2(C(=O)O)CC[C@]3(C)[C@H](CC[C@@H]4[C@@]5(C)CC[C@H](O)C(C)(C)[C@@H]5CC[C@]43C)[C@@H]12 [Betulinic acid] | 72% and 77.2% | 80.1 | 82.3 | 51.4 | 86.7 | 89.3 | 61.9 | 65
25 | CNC(=O)c1ccc(-c2cnc3ncc(Cc4ccc5ncccc5c4)n3n2)cc1F | 95% and 101% | 102 | 107 | 115 | 103 | 110 | 111 | 110
26 | Cc1cc(Nc2ccc(NC(=O)c3ccc(Nc4ccnc5ccccc45)cc3)cc2)nc(N)n1 | 1.14% and 0.97% | 2.69 | 0.48 | 0.36 | 0.33 | 0.25 | 0.22 | 0.27
27 | C[C@@H](Oc1ccc2[nH]nc(/C=C/c3cnn(CCO)c3)c2c1)c1c(Cl)cncc1Cl | 36.1% and 35.5% | 30.1 | 6.39 | 5.47 | 0.8 | 0.16 | 0.48 | 4.14
28 | CC(C)=CCC[C@](C)(O[C@@H]1O[C@H](CO)[C@@H](O)[C@H](O)[C@H]1O)[C@H]1CC[C@]2(C)[C@@H]1[C@H](O)C[C@@H]1[C@@]3(C)CC[C@H](O[C@@H]4O[C@H](CO)[C@@H](O)[C@H](O)[C@H]4O[C@@H]4O[C@H](CO)[C@@H](O)[C@H](O)[C@H]4O)C(C)(C)[C@@H]3CC[C@]12C [Ginsenoside Rd] | 99.2% and 91.3% | 93.4 | 94 | 96.8 | 91.8 | 94.5 | 88 | 103
29 | CCOc1cc(C(C)(C)C)ccc1C1=N[C@@](C)(c2ccc(Cl)cc2)[C@@](C)(c2ccc(Cl)cc2)N1C(=O)N1CCN(CCCS(C)(=O)=O)CC1 | 80.8% and 82.7% | 79.8 | 91.2 | 107 | 0.32 | 0.35 | 0.58 | 13.8
30 | COc1cc2c(cc1O)CC[n+]1cc3c(OC)c(OC)ccc3cc1-2 [Jatrorrhizine chloride] | 84.4% and 88.5% | 90.3 | 92.6 | 92.9 | 97.6 | 90.5 | 93.5 | 91.4
31 | COc1ccnc(C[S+]([O-])c2nc3cc(OC(F)F)ccc3[nH]2)c1OC (stereo not given) [Pantoprazole sodium] | 98.7% and 96.7% | 95.9 | 97 | 101 | 96.5 | 97.3 | 95.7 | 104
32 | COc1ccc(CC2c3cc(OC)c(OC)cc3CC[N+]2(C)CCC(=O)OCCCCCOC(=O)CC[N+]2(C)CCc3cc(OC)c(OC)cc3C2Cc2ccc(OC)c(OC)c2)cc1OC (stereo not given) [Atracurium besylate] | 90% and 97.2% | 87.9 | 87.3 | 84.9 | 75 | 97.1 | 115 | 108
33 | CC(C)(C#N)c1ccc(N2C(=O)OCc3cnc4ccc(-c5cnc6ccccc6c5)cc4c32)cc1 | 78.7% and 82.1% | 85.8 | 83 | 92.5 | 66 | 80.2 | 74.5 | 75.7
34 | CC1=C(CC(=O)O)c2cc(F)ccc2/C1=C\c1ccc([S+](C)[O-])cc1 (stereo not given) [Sulindac (Clinoril)] | 109% and 99.8% | 96.8 | 88.6 | 112 | 92.5 | 100 | 94.2 | 102
35 | Cc1ccc(C(=O)Nc2ccc(CN3CCN(C)CC3)c(C(F)(F)F)c2)cc1C#Cc1cnc2[nH]ncc2c1 [GZD824 Dimesylate] | 0.41% and 0.25% | 0.26 | 0.31 | 0.33 | 0.15 | 0.17 | 0.16 | 0.2
36 | O=C1C[C@@H](c2ccc(O)c(O)c2)Oc2cc(O)cc(O)c21 [Eriodictyol] | 98.5% and 97.3% | 108 | 88.6 | 96.1 | 112 | 104 | 96.8 | 95.2
37 | C=CC(=O)N1CC(=Cc2ccc([N+](=O)[O-])cc2)C(=O)C(=Cc2ccc([N+](=O)[O-])cc2)C1 | 15.9% and 2.27% | 9.63 | 3.16 | 1.15 | 0.72 | 0.74 | 2.08 | 1.27
38 | C=CC(=O)N1CC[C@@H](Oc2nc(Nc3ccc(N4CCC(N5CCN(C)CC5)CC4)cc3)c(C(N)=O)nc2CC)C1 [ASP8273 (Naquotinib)] | 51.2% and 34.1% | 47.1 | 26.7 | 29.7 | 8.47 | 10.5 | 20.4 | 24.4
39 | CNC(=O)c1c(F)cccc1Nc1nc(Nc2cc3c(cc2OC)CCN3C(=O)CN(C)C)nc2[nH]ccc12 | 6.79% and 7.34% | 5.25 | 46.2 | 38.8 | 0.66 | 0.35 | 0.91 | 1.46
40 | CCOP(=O)(OCC)C(=Cc1cc(C(C)(C)C)c(O)c(C(C)(C)C)c1)P(=O)(OCC)OCC | 77.8% and 87.5% | 84.6 | 90.4 | 93 | 88.8 | 71.6 | 90.9 | 97
